Screening results (PubChem)
Sampled rows, rich in hits. Any-hit rate of the full collection: about 3.9%.
HSF-1 act = HSF-1 activators, primary screen, NIH3T3-HGL cells, MG132 stress, luminescence, single point; NIH3T3-HGL HSF-1 luciferase reporter, 8 h; 100% = twice DMSO control signal; activation, % at 9 µM; 1.7% of 300,000 active;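 active = mean replicate activation of at least 50% with a set share of replicates each reaching 50%; inconclusive = only one of those two conditions met; inactive = mean below 50% and too few replicates reaching it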;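 also: 0% = median of the neutral control wells and 100% = twice that signal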
esBAF inh = Bmi1 luciferase reporter increase in mESCs, primary screen, esBAF inhibitor project, mouse ES cells, Bmi1 luciferase knock-in, single point. 24 h; 100% = twice the neutral-well signal. reporter increase, % at 12.5 µM. 2% of 350,000 active. AID 602393, 2012; in the data active = activation above about 40%; inconclusive = no clear call, values can overlap the other calls;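 also: 0% = median of the plate's neutral control wells and 100% = double that signal; a rise in the Bmi1 reporter signal indicates esBAF inhibition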
HSF1 inh = HSF1 inhibitors in luciferase reporter cells, primary screen, cell-based, NIH3T3, luminescence; activity change, negative = inhibition, % at 7.5 µM (by protocol); AID 2098, 2009; NIH3T3-HGL HSE-luciferase, MG132-induced, luminescence 8 h; stronger effect = lower value; 0.77% of 300,000 active;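 active = more than half of replicate wells show activity change below -50%, luminescence cut by over half; inconclusive = some wells, but at most half, below -50%; inactive = no replicate well below -50%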;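 also: luciferase reports HSF-1 transcriptional activity via heat shock element; 0% = median of DMSO wells and -100% = zero luminescence signal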
MITF TRPM1 HTS = activators of MITF-driven TRPM1 promoter reporter, primary screen, cell-based, SK-MEL-5, luciferase, single point | SK-MEL-5 TRPM1-promoter luciferase, 24 h; % of positive control, neutral wells = 0 | activation, % at 12.5 µM | 0.75% of 300,000 active;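 active = mean activation of at least 80% with every replicate also reaching 80%; inconclusive = mean reaches 80% but some replicate falls short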;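 also: 0% = neutral control wells and 100% = parthenolide positive control wells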
Wnt bcat act = Wnt/beta-catenin pathway activators, primary screen, cell-based, plate reader, single point; activation, % at 9.35 µM; 1.2% of 300,000 active; Wnt/beta-catenin reporter cell assay, activator; in the data active = activation above about 30%, passing the limit was not always enough; inconclusive = no clear call, values can overlap the other calls;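 also: 0% = neutral control wells and 100% = positive control wells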
Starred values were filed as active, the others as inactive; u = inconclusive; x = no result given.

SMILES	HSF-1 act	esBAF inh	HSF1 inh	MITF TRPM1 HTS	Wnt bcat act
COc1cccc(/C=N/NC(=O)c2cnccn2)c1	-82	x	-76*	-4	x
Cc1noc(C)c1NC(=O)Nc1ccc2c(c1)CC(=O)N([C@@H](C)CO)C[C@H](C)[C@H](CN(C)Cc1ccc(Oc3ccccc3)cc1)O2	x	-3	x	x	x
Cc1c(NC(=O)C(C)N2CC(C)OC(C)C2)c(=O)n(-c2ccccc2)n1C (stereo unspecified)	60*	0	16	x	1
O=C(/C=C/c1ccc2c(c1)OCCO2)N1CCN(c2ccc(F)cc2)CC1	35	-4	1	-4	1
O=C(Nc1ccccc1)OCCc1ccccn1	x	80*	x	51	13
Cc1ccccc1-n1c(=O)cc(N2CCc3ccccc32)[nH]c1=O	-84	-10	-79*	-16	-1
C[C@@H]1CN([C@H](C)CO)C(=O)c2cc(NC(=O)CCC(F)(F)F)ccc2O[C@@H](C)CCCCO[C@@H]1CN(C)Cc1ccc(C(F)(F)F)cc1	x	-5	x	x	x
CN1C(=O)c2cc(NC(=O)Cc3ccccc3)ccc2OC[C@@H]2O[C@H](CC(=O)O)CC[C@H]21	x	1	x	x	x
Cn1ccnc1SCC(=O)Nc1ccc(SC(F)F)cc1	x	82*	x	109*	28
CN(Cc1ccc(F)cc1)C(=O)CCc1nnc(-c2ccccc2)o1	22	x	14	57	6
Oc1[nH]c2ccc(Br)cc2c1N=NC(=S)NCC1CCCO1 (stereo unspecified)	-11	7	-8	-29	-4
CC(C)(C)NC(=O)c1ccc2c3c(cccc13)CC2	101*	-4	48	-4	8
O=c1c2cc(-c3ccccc3)sc2ncn1-n1cccc1	45	72*	22	85*	27
CNC(=O)C[C@@H]1CC[C@@H]2[C@H](COc3ccc(NC(=O)Nc4cccc(C)c4)cc3C(=O)N2C)O1	x	6	x	x	x
c1coc(CN2CN=C(Nc3nc4ccccc4s3)NC2)c1	21	51*	6	39	18
Cc1c(Cl)cccc1NC(=S)NC(=O)c1ccccc1	x	60*	x	x	0
O=C(Nc1cc2c(cc1C(=O)O)OCCCO2)c1ccc(C(F)(F)F)cc1	32	55*	16	31	20
O=C(N/N=C/c1ccc(F)cc1)c1ccccc1	22	x	6	51	34*
COC(=O)C1=NN(C(=O)c2cccc(Br)c2)C(O)(c2ccc(Cl)cc2)C1 (stereo unspecified)	183*	-5	114	-16	-1
Cc1cc(O)c(C=Nc2ccc(Cl)cn2)c(=O)o1	-1	x	-11	-12	x
O=C1CS/C(=N/N=C/c2c[nH]c3ccccc23)N1	15	x	-4	x	0
O=C(NNc1ncnc2ccccc12)c1cccc(Cl)c1	60*	9	21	54	u
COc1ccc(S(=O)(=O)N2CCCCCC2)cc1C(=O)OCC(=O)NC(C)(C)C	-75	x	-68*	-11	-2
O=C(O)c1ccc(N/N=C/c2ccc(OC(=O)c3ccccc3Cl)cc2)cc1	-56	x	-55*	-12	2
C=CCNC(=S)N/N=C/c1ccc(-c2ccc(Br)cc2)o1	78*	x	41	14	x
SMILES	HSF-1 act	esBAF inh	HSF1 inh	MITF TRPM1 HTS	Wnt bcat act
CC1=C(C(=O)OCc2ccc3c(c2)OCO3)C(c2ccc(F)cc2)NC(=O)N1 (stereo unspecified)	-63	-7	-54*	-48	-19
O=C(Nc1ccccc1Cl)N1C[C@@H]2[C@H](c3ccccc31)[C@H](CO)N2Cc1ccccc1	x	-4	x	x	x
OCc1ccc(O)c2ncccc12	-58	0	-54*	-59	x
CCOC(=O)c1ccc(N/C=C/C(=O)c2ccc(OC)cc2)cc1	-58	u	u	21	x
O=C(N/N=C/c1ccncc1)c1nc2ccccc2c(=O)[nH]1	10	x	5	32	21
O=C(c1ccc2c(=O)n(C3CCCC3)c(=S)[nH]c2c1)N1CCc2ccccc21	91*	-8	38	x	x
O=C(Nc1nnc(-c2ccccc2Cl)s1)c1ccccc1F	26	51*	-3	78	27
Cc1sc2nc(-c3cccs3)oc(=O)c2c1C	36	10	5	16	0
O=c1oc(-c2ccccc2)nc2sc3c(c12)CCCC3	69*	56*	51	58	x
COc1cc(/C=C/c2ccc3cccc(O)c3n2)c(Br)cc1O	21	40*	17	-3	12
O=C([C@@H]1[C@@H](CO)[C@@H]2Cn3c(ccc(-c4ccccc4F)c3=O)[C@H]1N2C(=O)C1CC1)N1CCCCC1	x	1	x	x	x
C[C@@H]1CN([C@@H](C)CO)C(=O)c2cc(C#Cc3ccncc3)cnc2O[C@@H]1CN(C)Cc1ccncc1	x	0	x	x	x
Cc1ccsc1C(=O)Nc1ccc2c(c1)OCCO2	51*	x	12	31	x
O=C(C1CCCC1)N1C[C@@H]2[C@H](c3ccccc31)[C@H](CO)N2C(=O)c1ccccc1	x	-2	x	x	x
CN(C)C(CNC(=O)c1cc2ccccc2oc1=O)c1ccccc1 (stereo unspecified)	30	51*	29	99*	29
CCC(=O)N(C)C[C@@H]1Oc2ncc(C#Cc3ccc(OC)cc3)cc2C(=O)N([C@H](C)CO)C[C@H]1C	x	5	x	x	x
O=C(C[C@@H]1C[C@@H]2c3cc(NS(=O)(=O)c4ccc(F)cc4)ccc3O[C@@H]2[C@@H](CO)O1)NCc1cccnc1	x	7	x	x	x
O=C(c1cc(-c2cccc(O)c2)on1)N1CCCCC1	35	-17	22	53	40*
C[C@H](CO)N1C[C@H](C)[C@H](CN(C)CC2CC2)Oc2ncc(-c3ccc(F)cc3)cc2C1=O	x	-8	x	x	x
CCCCCCCCOC(=O)c1nc(Cl)c(Cl)c(N)c1Cl	-4	x	-5	-10	-1
CCCCN1C(=O)C(=O)N(CC(=O)N2CCN(c3ccccc3)CC2)C1=O	-4	x	2	2	2
O=C(Nc1ccc(NC(=O)c2cccs2)cc1Cl)c1ccco1	31	x	32	61	46*
CCOc1ccc(CNCCCSc2ncccn2)cc1OC	-74	-1	-68*	x	-2
Cn1ncc(Cl)c1C(=O)Nc1nc2ccc(Cl)cc2s1	37	x	27	14	0
CN(C)c1ccc(C(=O)N2CCN(c3cc(C(F)(F)F)nc4ccccc34)CC2)cc1	2	1	-9	12	55*
C[C@@H]1CN([C@H](C)CO)C(=O)Cc2cc(NC(=O)Cc3cn(C)c4ccccc34)ccc2O[C@@H]1CN(C)C(=O)NC1CCCCC1	x	1	x	x	x
O=C(Nc1ccc(Cl)cc1)/C(=C/c1cccc(O)c1)c1nc2ccccc2s1	-74	x	-76*	-92	-39
